CYP2C19 act – cytochrome P450 2C19 (human) activation; 96,000 tested, under 10 active; activation factor at 5 µM; P33261; recombinant CYP2C19, luciferin-H EGE luminescence; hits give high values; 0 = fully inhibited enzyme, 1 = untreated enzyme;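 active = activation factor of at least 2 at 5 µM in the primary screen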;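 note: 0 = wells with 2.5 mM tranylcypromine and 1 = vehicle-only wells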
CYP2C9 inhib – human CYP2C9 inhibition; CYP2C9 Supersomes, luciferin-H conversion, luminescence; inhibition, % at 5 µM; 20% of 96,000 active;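 active = blocking of liver enzyme CYP2C9 beyond about 50% at 5 µM, limit read from the data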
Target sequence (P11712 whole entry, looked up): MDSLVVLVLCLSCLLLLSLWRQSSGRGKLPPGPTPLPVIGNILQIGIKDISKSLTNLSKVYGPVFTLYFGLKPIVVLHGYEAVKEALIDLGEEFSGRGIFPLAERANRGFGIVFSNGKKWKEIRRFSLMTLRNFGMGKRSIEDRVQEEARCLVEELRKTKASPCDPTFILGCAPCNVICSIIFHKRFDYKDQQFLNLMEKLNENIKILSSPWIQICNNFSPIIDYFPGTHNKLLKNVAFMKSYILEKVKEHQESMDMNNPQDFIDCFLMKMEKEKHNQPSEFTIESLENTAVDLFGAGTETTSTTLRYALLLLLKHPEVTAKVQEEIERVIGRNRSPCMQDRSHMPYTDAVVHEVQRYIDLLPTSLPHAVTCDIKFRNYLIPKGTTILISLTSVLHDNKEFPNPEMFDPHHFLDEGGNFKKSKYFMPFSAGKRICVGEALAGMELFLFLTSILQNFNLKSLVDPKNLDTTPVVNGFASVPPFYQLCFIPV
EphB4 antag – antagonists of human EphB4-ephrin-B2 interaction; P54760; EphB4 LBD / TNYL-RAW-Alexa532 peptide, fluorescence polarization; inhibition, % at 7 µM; 0.15% of 97,000 active;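 active = inhibition above the screen-wide mean inhibition plus 3 SD, cut at about 15% in these data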;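 note: 0% = DMSO wells and 100% = excess unlabeled TNYL-RAW peptide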
CYP2C19 inh – human CYP2C19 inhibition | CYP2C19 Supersomes, luciferin-H EGE luminescence, 30 min | inhibition, % at 5 µM | 21% of 96,000 active;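 active = CYP2C19 inhibition above a set limit at 5 µM in the primary screen, cut at about 50% in these data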;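 note: plate controls were negative control wells for no effect and 2.5 mM tranylcypromine positive control for full effect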
CYP2C9 activ – activators of human CYP2C9; recombinant CYP2C9, luciferin-H conversion, luminescence; hits give high values; factor 1 = untreated enzyme, 0 = blocked; activation factor at 5 µM; 1.4% of 96,000 active; AID 1024; P11712;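 active = activation factor of 2 or more for CYP2C9 at a 5 µM dose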;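 note: 0 = sulfaphenazole-blocked wells and 1 = vehicle-only wells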
Numbers without * were called inactive; . = no result shown. Sampled rows, rich in hits. Any-hit rate of the full collection: about 27%.

SMILES | CYP2C19 act | CYP2C9 inhib | EphB4 antag | CYP2C19 inh | CYP2C9 activ
CCOC(=O)C1CCN(C(=O)COc2ccc(Cl)cc2C)CC1 | 0.2 | -72 | -4 | 83* | 1.7
CCOc1ccc2[nH]c3c(N4CCN(c5ccccn5)CC4)ncnc3c2c1 | 0.2 | 69* | 9 | 80* | 0.3
Cc1ccc(Nc2nc(-c3c(C)nc4ccccn34)cs2)cc1 | 0.3 | -92 | 2 | 67* | 1.9
CNC(=O)COC(=O)c1ccc(-c2nc3ccccc3s2)s1 | 0.1 | 72* | 4 | 94* | 0.3
Cn1c(Cl)c(C(=O)Nc2ccccc2)c2ccccc21 | 0.8 | -16 | 9 | 22 | 1.2
COc1ccc(S(=O)(=O)N2CCCN(Cc3cccc(F)c3)CC2)cc1 | 0.4 | -55 | -3 | 60* | 1.6
O=C1c2ccccc2C(=O)N1CSc1ncccn1 | 0.4 | -65 | . | 61* | 1.7
COc1ccc(C(=O)N/C(=C\c2cccc3ccccc23)C(=O)NCCc2c[nH]c3ccccc23)cc1OC | 0.5 | 65* | 5 | 50* | 0.3
O=c1[nH]cnc2scc(-c3ccccc3)c12 | 0.9 | 7 | -10 | 8 | 0.9
CC(=O)Nc1ccc(Oc2cc(C#N)c(C#N)cc2N2CCCCCC2)cc1 | . | . | -3 | . | .
COc1cc(C(C)=O)ccc1OC(=O)C(C)N1C(=O)c2ccccc2C1=O (stereo not drawn) | 0.6 | 54* | 5 | 37 | 0.5
O=C(O/N=C\c1ccc(N2CCCCC2)c([N+](=O)[O-])c1)c1c(F)cccc1F | 0.6 | -37 | -5 | 43 | 1.4
CCC1(CC)Cc2ccccc2-c2nc(CN3CCOCC3)[nH]c(=O)c21 | 0.9 | -3 | -5 | 12 | 1
CCOC(=O)c1oc2ccccc2c1CN1CCOCC1 | 0.9 | 1 | -3 | 13 | 1
Cc1onc(-c2ccccc2)c1C(=O)Nc1ccncc1 | 0.1 | 90* | 4 | 92* | 0.1
CCOc1ccc(-c2nnn(CC(=O)Nc3cccc(OC)c3)n2)cc1OCC | 0.5 | 20 | 1 | 46 | 0.8
CNC(=O)NC(=O)CSc1nnc(-c2ccco2)n1Cc1ccccc1 | 1.1 | -6 | 2 | -11 | 1.1
COc1cccc(-c2nn(-c3ccccc3)cc2/C=C\C(=O)c2cccs2)c1 | 0.7 | 58* | 0 | 33 | 0.4
COc1cccc(Cn2nnc(C(=O)NCCc3ccc(Cl)cc3)c2N)c1 | 1 | 3 | 6 | 1 | 1
CCCc1n[nH]c2c1/C(=N/O)CC(c1ccccc1)C2 (stereo not drawn) | 0.2 | 35 | -3 | 77* | 0.6
CCN(CC)NC(=S)Nc1ccccc1 | 0.7 | -15 | 3 | 28 | 1.2
COc1ccc(CN(Cc2cc3ccc(C)cc3[nH]c2=O)Cc2nnnn2C2CCCC2)cc1 | 0.1 | 93* | . | 93* | 0.1
COc1ccc(C(=O)Cn2nnc(-c3ccccc3NC(=O)C3CC3)n2)cc1 | 1 | 4 | -2 | -4 | 1
Cc1ccc(C(=O)/C=C/c2ccc(-c3ccccc3[N+](=O)[O-])o2)cc1 | 0.7 | 58* | 9 | 29 | 0.4
C(#CCN1CCOCC1)COC(c1ccccc1)c1ccccc1 | . | . | 5 | . | .
SMILES | CYP2C19 act | CYP2C9 inhib | EphB4 antag | CYP2C19 inh | CYP2C9 activ
CCOC(=O)Nc1ccc(=O)n(Cc2c(Cl)cccc2Cl)c1 | 0.8 | 53* | 3 | 23 | 0.5
Cc1noc(C)c1CSc1nc2sc(C)c(C)c2c(=O)n1C1CCCC1 | 0.7 | 90* | 0 | 29 | 0.1
Cc1nc2nc(Cc3ccccc3)[nH]n2c(=O)c1Cc1ccccc1 | 1.1 | -1 | 0 | -13 | 1
O=C1/C(=C\c2cccnc2)SC(=S)N1C1CCS(=O)(=O)C1 (stereo not drawn) | 1.1 | 41 | -5 | -9 | 0.6
Cc1ccc(C(Sc2ccccc2)C(Cn2cncn2)C(=O)c2ccccc2)cc1 (stereo not drawn) | 0.1 | 63* | 1 | 92* | 0.4
CCN(CC)Cc1cc2ccccc2c2c1COC2 | 0.8 | 7 | 2 | 17 | 0.9
CC(C)[C@H](NC(=O)OC(C)(C)C)C(=O)N/N=C/c1cccc2nccnc12 | 1 | 23 | 5 | -5 | 0.8
Cc1c(C(=O)N2CCCCC2)sc(NC(=O)C2CC2)c1C#N | 0.5 | 56* | -10 | 54* | 0.4
CCOC(=O)Cn1c(=O)n(C2CCCC2)c(=O)c2ccccc21 | 0.1 | 77* | 2 | 91* | 0.2
Cc1cccc(OCC(=O)Nc2cccc(-c3nnc(-c4ccccc4)o3)c2)c1C | 0.3 | 90* | -1 | 74* | 0.1
Cc1cccc2cc3c(nc12)SC(=NCC1CCCO1)N(Cc1ccco1)C3 (stereo not drawn) | 0.8 | 57* | 0 | 23 | 0.4
Cc1ccc2nc(SCC(=O)c3ccc(Cl)s3)[nH]c2c1 | 0.5 | 60* | 0 | 48 | 0.4
CCC(C)(C)n1nnnc1C(c1cc2cc(C)ccc2[nH]c1=O)N1CCCc2ccccc21 (stereo not drawn) | 0.7 | 64* | -3 | 33 | 0.4
COc1ccc(OC)c(-n2c(C)ccc2-c2ccc(S(C)(=O)=O)cc2)c1 | 0 | 98* | -3 | 96* | 0
COc1ccc(-n2c(Cc3cccn3C)nnc2SCC(=O)Nc2cccc(Cl)c2)cc1 | 0.8 | 85* | 0 | 23 | 0.1
COc1ccc(CCN2CC(C(=O)O)CC2=O)cc1OC (stereo not drawn) | 1 | 11 | -2 | -4 | 0.9
CCCc1nnc(NC(=O)CCC(=O)O)s1 | 1.1 | -9 | -1 | -8 | 1.1
O=C(CN(C(=O)CNC(=O)c1ccco1)c1ccc(Cl)c(Cl)c1)NC1CCCCC1 | 0.1 | 89* | -4 | 86* | 0.1
O=C(Cn1nc(C(F)F)cc1C(F)F)NNC(=S)Nc1ccc(Cl)cc1 | 0.6 | 71* | 12 | 45 | 0.3
COc1ccc(-c2ncncc2-c2csc(C)n2)c(O)c1 | 0.1 | 49 | 11 | 89* | 0.5
COc1ccc(CCNc2nc(N3CCCCC3)nc(N3CCCCC3)n2)cc1OC | 0.2 | 72* | 6 | 82* | 0.3
N#CC1=C2SCN(Cc3ccccc3)CN2C(=O)CC1c1ccc2c(c1)OCO2 (stereo not drawn) | 0.5 | 59* | 5 | 54* | 0.4
CCOc1cccc(C(=O)Nc2nc(-c3ccc(S(=O)(=O)N4CCOCC4)cc3)cs2)c1 | 0.7 | 65* | -6 | 26 | 0.4
CC(=O)N1CCc2cc(C(=O)CN3CCC(C)CC3)ccc21 | 0.9 | 18 | 1 | 7 | 0.8
O=C(CCl)N(c1ccccc1)c1c[nH]c2ccccc12 | 0.6 | 95* | -8 | 44 | 0.1
SMILES | CYP2C19 act | CYP2C9 inhib | EphB4 antag | CYP2C19 inh | CYP2C9 activ
CCOC(=O)c1cc2sc(C)cc2n1CC(=O)Nc1ccc2c(c1)OCCO2 | 0.6 | 9 | 15 | 36 | 0.9
COc1ccc(N2C(=O)CCC(C(=O)NCc3ccccn3)C2c2ccc(OC)c(OC)c2)cc1 (stereo not drawn) | 1.1 | -14 | . | -14 | 1.1
Cc1cccc(NC(=O)Cc2ccc(F)cc2)c1 | 0 | 58* | 2 | 96* | 0.4
c1ccc(-c2nnc(N3CCN(c4ccccn4)CC3)c3ccccc23)cc1 | 0.3 | -31 | 3 | 68* | 1.3
CC1CCCC(C(=O)OCc2ccccc2)N1 (stereo not drawn) | . | . | -3 | . | .
CCCNC(=S)Nc1ccc(Br)cc1 | 0.6 | 30 | -7 | 44 | 0.7
COc1ccc(C2CC(=O)C3=C(C2)NC(C)=C(C(=O)Nc2ccccc2C)C3c2coc3ccc(C)cc3c2=O)cc1OC (stereo not drawn) | 0.8 | 31 | 10 | 17 | 0.7

Assay outcomes deposited in PubChem by several laboratories.
